Assay outcomes: PubChem BioAssay, Broad Institute
C2C12 statin = suppressors of statin myotoxicity in C2C12 myotubes, primary screen, cell-based, single point, plate reader; C2C12 myotubes + simvastatin, ATP luminescence, 48 h; scaled: DMSO 0, geranylgeraniol control 100; rescue of ATP level, % at 7.49 µM; 0.78% of 330,000 active; AID 602340, 2012;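 active = mean ATP rescue above about 67%, or every replicate alone reaching that limit, limit read from the data, passing the limit was not always enough; inconclusive = no clear call, values can overlap the other calls; inactive = mean under the limit and some replicate under it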;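 note: myotubes were challenged with 10 µM simvastatin during compound exposure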
MITF act = activators of MITF-driven TRPM1 promoter reporter, primary screen, cell-based, SK-MEL-5, luciferase, single point | SK-MEL-5 TRPM1-promoter luciferase, 24 h; % of positive control, neutral wells = 0 | activation, % at 12.5 µM | 0.75% of 300,000 active | AID 588334, 2011;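 active = mean activation of at least 80% with every replicate also reaching 80%; inconclusive = mean reaches 80% but some replicate falls short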
Wnt bcat act = Wnt/beta-catenin pathway activators, primary screen, cell-based, plate reader, single point. Wnt/beta-catenin reporter cell assay, activator. activation, % at 9.35 µM. 1.2% of 300,000 active. AID 743398, 2014; in the data active = activation above about 30%, passing the limit was not always enough; inconclusive = no clear call, values can overlap the other calls
esBAF inh = Bmi1 luciferase reporter increase in mESCs, primary screen, esBAF inhibitor project, mouse ES cells, Bmi1 luciferase knock-in, single point | 2% of 350,000 active | AID 602393, 2012 | 24 h; 100% = twice the neutral-well signal | reporter increase, % at 12.5 µM; in the data active = activation above about 40%; inconclusive = no clear call, values can overlap the other calls;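 note: a rise in the Bmi1 reporter signal indicates esBAF inhibition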
Large screens that a line does not name were inactive. Most compounds without a hit are left out; they make up all but 3% or so of the library.

COc1cc(Cl)ccc1OCc1cc(C(=O)N2C[C@@H]3CCC[C@H]2C3)no1	Wnt bcat act 38, esBAF inh 92
COc1cccc(NC(=O)NC2CCCCCCC2)c1	MITF act 89
CC(=O)NC[C@H]1[C@H](c2ccc(-c3ccccc3)cc2)[C@@H](CO)N1C(=O)C1CC1	none (no result: MITF act, Wnt bcat act)
CCS(=O)(=O)NCC[C@@H]1CC[C@@H](NC(=O)Cc2ccccn2)[C@@H](CO)O1	none (no result: MITF act, Wnt bcat act)
COc1ccccc1NC(=O)C(=O)N/N=C/c1cccs1	esBAF inh 76
CNC[C@H]1OCCCC[C@@H](C)Oc2ccc(NC(=O)Nc3c(C)noc3C)cc2C(=O)N([C@H](C)CO)C[C@H]1C	none (no result: MITF act, Wnt bcat act)
Cc1cc(C(=O)CN2C(=O)NC(CC(C)C)C2=O)c(C)n1C1CC1 (stereo unspecified)	esBAF inh 43
O=C(CSc1ccccn1)Nc1ccc2c(c1)OCCO2	esBAF inh inconclusive
COc1ccc(C2CC(c3ccc(F)cc3)=NN2c2ccccc2)cc1OC (stereo unspecified)	none (no result: MITF act)
CCC(=O)Nc1c(C#N)c2nc3ccccc3nc2n1C1CCCCC1	none (no result: C2C12 statin, esBAF inh)
COc1ccc2cc(C[C@@H]3CC[C@@H](CO)O3)ccc2c1	MITF act 118, esBAF inh 67
COc1ccccc1C(=O)Nc1cc2cc(Br)ccc2oc1=O	esBAF inh 27 (no result: C2C12 statin)
CC(C)(C)NC(=O)NC(=O)COC(=O)Cc1c(Cl)cccc1Cl	none (no result: C2C12 statin, esBAF inh)
CCn1c(SCc2nc3ccccc3s2)nnc1-c1ccccc1	esBAF inh 46 (no result: Wnt bcat act)
CC1(C)NC(=O)N(CNc2cc(Cl)ccc2Cl)C1=O	C2C12 statin 100
Cc1noc(C)c1NC(=O)Nc1cccc2c1O[C@H](CN(C)S(=O)(=O)c1ccccc1)[C@H](C)CN([C@@H](C)CO)C2=O	none (no result: MITF act, Wnt bcat act)
COc1ccc(-c2csc(C(NC(C)=O)c3cccc(F)c3)n2)cn1 (stereo unspecified)	none (no result: MITF act)
Cn1cnc2c1c(=O)n(Cc1ccccc1)c(=O)n2C	Wnt bcat act 32 (no result: MITF act)
Nc1ccccc1Nc1cc(-c2ccccc2)nn1-c1cccc(Cl)c1	none (no result: C2C12 statin, esBAF inh)
O=C(CCNC(=O)c1ccc(Br)cc1)Nc1cccc(S(=O)(=O)N2CCCC2)c1	none
C[C@H](CO)N1C[C@H](C)[C@@H](CN(C)CC2CCCCC2)Oc2c(NS(=O)(=O)c3ccc(Cl)cc3)cccc2C1=O	none (no result: MITF act, Wnt bcat act)
CCOC(=O)C1(Cc2cccc(Cl)c2)CCCN(C(=O)c2cc(C)on2)C1 (stereo unspecified)	esBAF inh 53
C=CCN(CC=C)CCOc1ccc(C)cc1[N+](=O)[O-]	esBAF inh 53
C[C@@H]1CN([C@H](C)CO)C(=O)c2cccc(NC(=O)C3CCCCC3)c2O[C@H]1CN(C)S(C)(=O)=O	none (no result: MITF act, Wnt bcat act)
CCN(C(=O)c1cc2c(=O)n3ccccc3nc2n1C)C1CCCCC1	none
O=C(NC1CCSc2ccccc21)c1cccc(Br)c1 (stereo unspecified)	none
Cc1onc(-c2ccccc2)c1C(=O)Nc1ccc2c(c1)OCCO2	none
COc1ccc(-c2cc(-c3ccccc3)c(C#N)c(S(C)=O)n2)cc1 (stereo unspecified)	none
COc1cc(C(=O)N/N=C/c2ccc(OC(=O)c3cccc(C)c3)cc2)ccc1O	none
CC(=O)Nc1cccc(NC(=O)c2ccc(Br)cc2)c1	esBAF inh 42
O=C(Nc1ccc(F)cc1)N1C[C@H]2[C@@H](c3ccccc31)[C@H](CO)N2C(=O)c1ccccc1	none (no result: MITF act, Wnt bcat act)
COC(=O)C1=C(N)OC2=C(C(=O)CC(C)(C)C2)C1c1ccoc1 (stereo unspecified)	C2C12 statin 98 (no result: Wnt bcat act)
CC(C)NC(=O)Nc1cccc2c1O[C@H](CN(C)Cc1ccc(-c3ccccc3)cc1)[C@@H](C)CN([C@@H](C)CO)C2=O	C2C12 statin 66 (no result: MITF act, Wnt bcat act)
C/C(=N\NC(=O)c1cc(C(C)C)[nH]n1)c1ccncc1	none
O=C(Nc1ccc(CN2CCOCC2)cc1)c1cccc(F)c1	MITF act 88 (no result: Wnt bcat act)
COc1ccc(/C=C/C(=O)c2ccncc2)c2ccccc12	none (no result: C2C12 statin, esBAF inh)
O=C(c1ccccc1)c1cnc(Nc2ccccc2Cl)s1	MITF act 98, esBAF inh 55 (no result: Wnt bcat act)
CC(=O)Nc1cc(C(=O)OCC(=O)c2ccc(C)cc2)ccc1C	Wnt bcat act inconclusive, esBAF inh 77.7
O=C(Nc1ccccc1F)c1ccc(CSc2ncccn2)cc1	esBAF inh 62
O=C(N/N=C/C=C\c1ccco1)c1ccccn1	none (no result: C2C12 statin, esBAF inh)
COc1cc2nc(N(C)C)nc(N)c2cc1OC	C2C12 statin 78
